Test results: the supplement of paper PMC4166925
± gives the standard deviation of the averaged measurements. Over roughly 33,000 sequences, “E-score (dimensionless, -0.5 to 0.5)” has its median near -0.049; the highest 2% begin near 0.37. Shown is part of a subset that was picked to be rich in the highest values.

What follows are sequences tested on T1, PmTbr T-box DNA-binding domain (GST fusion) (assay: PBM E-score of 8-mer (E-score (dimensionless, -0.5 to 0.5)); Tbr is Tbrain of the sea star Patiria miniata (Pm) or the sea urchin Strongylocentrotus purpuratus (Sp); higher = stronger binding preference). Settings: the construct has about 5 more residues each side.
T1 sequence: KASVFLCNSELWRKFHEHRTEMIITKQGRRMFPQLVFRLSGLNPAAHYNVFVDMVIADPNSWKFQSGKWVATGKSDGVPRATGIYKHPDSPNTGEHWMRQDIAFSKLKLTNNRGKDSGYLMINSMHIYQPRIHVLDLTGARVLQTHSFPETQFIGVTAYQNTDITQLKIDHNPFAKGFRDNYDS
Description: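 Universal protein-binding microarray (Agilent AMADID 016060, 60-bp probes with a 35-bp variable region) incubated with 200 nM GST-fused Patiria miniata Tbr T-box DNA-binding domain (residues 272-466) in PBS pH 7.5. Scored for every ungapped 8-mer (given with its reverse complement) by the Universal PBM Analysis Suite as E-score (modified Wilcoxon-Mann-Whitney enrichment, range -0.5 to 0.5; >0.45 counts as bound) and Z-score of median probe intensity. Two replicate arrays (datasets 1 and 2).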

Row | Sequence | PBM E-score of 8-mer
1 | TGGCACCA | 0.377 ± 0.0055
2 | CCCCTTTC | -0.124 ± 0.061
3 | GATTAGAC | -0.0447 ± 0.044
4 | AATTACCG | 0.0948 ± 0.036
5 | CACGGTCG | 0.0491 ± 0.014
6 | CGGCGCTA | 0.239 ± 0.033
7 | AAGCGAAA | -0.083 ± 0.07
8 | TCTGTGAA | 0.253 ± 0.0052
9 | ACGCGCAT | 0.0257 ± 0.033
10 | AGGTGCTC | 0.0655 ± 0.042
11 | AGAACACT | 0.133 ± 0.04
12 | GCAAAGGA | -0.229 ± 0.021
13 | ACACTTAC | 0.412 ± 0.0079
14 | CGTGGCAA | 0.122 ± 0.044
15 | GCACCCGA | 0.15 ± 0.0018
16 | CTTACCTA | -0.153 ± 0.059
17 | CAAGGTGC | 0.4331 ± 0.00078
18 | AACTGCAT | -0.201 ± 0.029
19 | ATAACACC | 0.465 ± 0.0066
20 | CACTTCCG | 0.37 ± 0.013
21 | AACCTCAA | -0.113 ± 0.028
22 | AAGCGTGA | 0.401 ± 0.018
23 | AGTGAGGG | -0.0175 ± 0.1
24 | AGCCCCGC | -0.0835 ± 0.072

Row | Sequence | PBM E-score of 8-mer
25 | AAGTGTTC | 0.298 ± 0.012
26 | CGTGCGGA | 0.0633 ± 0.03
27 | CCGACACC | 0.448 ± 0.018
28 | CAAATACA | -0.164 ± 0.0057
29 | AATTCATA | -0.105 ± 0.05
30 | AATGCTCC | -0.0523 ± 0.0048
31 | ATTGTGAG | 0.2213 ± 0.00029
32 | TGAGAGAA | 0.0636 ± 0.079
33 | ATGTCAAC | 0.171 ± 0.006
34 | ACACACAA | 0.0649 ± 0.066
35 | AGGCGTCA | 0.4194 ± 0.0035
36 | CCCACTCG | 0.0373 ± 0.049
37 | CCACACCA | 0.29 ± 0.033
38 | AGACCACT | -0.234 ± 0.093
39 | ACCGGTCC | -0.276 ± 0.048
40 | TCACACAA | 0.414 ± 0.015
41 | ACCAGGTG | 0.369 ± 0.028
42 | AGTGTGCC | 0.125 ± 0.0018
43 | AACCTGCG | 0.0979 ± 0.006
44 | CGCGTGAG | 0.282 ± 0.004
45 | CGCACCGA | 0.0275 ± 0.11
46 | GGTGACGA | 0.429 ± 0.013
47 | CCTGACAG | 0.218 ± 0.036
48 | TGCGACAA | 0.296 ± 0.013

Row | Sequence | PBM E-score of 8-mer
49 | CCGAGGGA | -0.236 ± 0.0027
50 | CCATGGCC | -0.263 ± 0.011
51 | AGCACCTC | 0.4279 ± 0.0012
52 | CGTCACCA | 0.27 ± 0.054
53 | CACACCCA | 0.423 ± 0.012
54 | AAGGTTAC | -0.145 ± 0.017
55 | CGTGCCAA | 0.324 ± 0.0048
56 | ACACCTGA | 0.4657 ± 0.0021
57 | ATTCCTCG | -0.0674 ± 0.053
58 | CCCACCAC | -0.0276 ± 0.048
59 | ATCAACGG | -0.182 ± 0.042
60 | CTCACCGA | 0.00965 ± 0.039
61 | CTGAGAAA | 0.00608 ± 0.019
62 | AAGTGCTC | 0.0187 ± 0.018
63 | CGAGTGCA | -0.0272 ± 0.087
64 | CAGGTGCG | 0.4533 ± 0.0028
65 | CATTAGAC | -0.177 ± 0.0077
66 | GCTCACAA | 0.132 ± 0.037
67 | CTTTTCTA | 0.0811 ± 0.085
68 | ATCTTAGA | -0.0793 ± 0.081
69 | AGTGTGTG | 0.338 ± 0.021
70 | AAGCGATG | -0.00845 ± 0.0036
71 | GTTCCGGA | -0.29 ± 0.027
72 | AGTAGAGC | 0.00365 ± 0.047

Row | Sequence | PBM E-score of 8-mer
73 | ATAACATC | -0.101 ± 0.065
74 | AACTTAGA | -0.157 ± 0.055
75 | CAATAGCG | 0.118 ± 0.13
76 | ATCCTGCC | -0.0684 ± 0.0044
77 | TGGTGACA | 0.409 ± 0.01
78 | AGGGTGAC | 0.326 ± 0.031
79 | CCGCTACG | -0.186 ± 0.064
80 | GGCATTTA | 0.00349 ± 0.0029
81 | GGGTATTA | -0.139 ± 0.091
82 | CCACCTTA | 0.246 ± 0.036
83 | GAGTCTAC | -0.282 ± 0.068
84 | CGCGAAAG | 0.3697 ± 0.0008
85 | AACAATAT | 0.00943 ± 0.055
86 | AAACCAAG | -0.0652 ± 0.0092
87 | CGCACCTA | 0.422 ± 0.0048
88 | AGGTGACA | 0.4826 ± 0.00079
89 | CGCCGCAA | -0.0674 ± 0.0034
90 | CCATAGGA | -0.0411 ± 0.059
91 | TCCCAGCA | 0.0248 ± 0.11
92 | AGCCTCCT | -0.194 ± 0.057
93 | GGCACCCC | 0.244 ± 0.03
94 | AACACATT | 0.389 ± 0.028
95 | ACCTTTAT | 0.0337 ± 0.024
